Inconclusive results are not listed. Active and inactive are the calls of the source. The call rests on the fitted dose curve; in most records, active means well fitted inhibition curve with a large enough effect; inconclusive means small, poorly fitted or top-dose-only effect; inactive means no such curve, though single readings can be large or run the other way.
Each compound was assayed against Cytochrome P450 2D6 (Homo sapiens) (UniProt P10635) (assay: qHTS Assay for Inhibitors and Substrates of Cytochrome P450 2D6 (AID 891)). Conditions: recombinant CYP2D6, luciferin-ME EGE luminescence; series mostly up to 11.4 µM.
Sequence of Cytochrome P450 2D6 (Homo sapiens) (P10635 whole entry, looked up): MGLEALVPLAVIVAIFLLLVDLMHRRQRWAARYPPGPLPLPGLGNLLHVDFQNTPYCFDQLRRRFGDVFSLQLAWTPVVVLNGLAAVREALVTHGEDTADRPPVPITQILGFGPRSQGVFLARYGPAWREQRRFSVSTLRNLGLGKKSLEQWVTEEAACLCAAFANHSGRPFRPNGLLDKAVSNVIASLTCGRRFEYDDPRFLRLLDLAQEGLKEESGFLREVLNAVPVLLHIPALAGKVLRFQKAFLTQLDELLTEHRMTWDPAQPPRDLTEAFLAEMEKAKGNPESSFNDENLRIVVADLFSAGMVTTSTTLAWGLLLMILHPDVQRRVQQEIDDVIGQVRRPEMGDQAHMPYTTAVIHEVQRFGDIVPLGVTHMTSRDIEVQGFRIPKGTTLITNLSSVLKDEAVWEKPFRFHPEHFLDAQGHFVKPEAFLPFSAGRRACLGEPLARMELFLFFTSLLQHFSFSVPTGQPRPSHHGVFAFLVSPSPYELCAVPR
Method in brief: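 Human CYP2D6 (5 nM) with 30 uM Luciferin-ME EGE (at Km) in 100 mM KPO4, compound preincubated 10 min, then NADPH regeneration system for 60 min at room temperature. Luciferin read by luminescence; normalized to 1.43 uM quinidine.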
CCN(CC)CCN1c2ccccc2Sc2ccc3ccccc3c21 was tested, and the Potency was 631 nM (active).
With C[C@@H]1CCCN(C[C@@H](O)CN2CCCc3ccccc32)C1 the Potency was 1580 nM (active).
With CN(C)CCCN1c2ccccc2Sc2ccc3ccccc3c21 the Potency was 1260 nM (active).
In the case of CN(C)CCCN1c2ccc3ccccc3c2Sc2cccc(Cl)c21, the Potency is reported as 501 nM (active).
For CN(C)CCCn1c2c3ccccc3ccc2c2oc(=O)c3ccccc3c21, the Potency was 1260 nM (active).
With Oc1ccc2ccccc2c1CN(Cc1c(O)ccc2ccccc12)C1CCCCC1 the Potency was 631 nM (active).
With C[C@H]1CC(C)(C)C[C@@](OCCN2CCCCC2)(c2ccccc2)C1 the Potency was 631 nM (active).
In the case of COc1ccc(-c2csc3c2[N+]2=CCC=C2C3=O)cc1, the Potency is reported as 3160 nM (active).
For CN(C)CCCN1c2ccc(O)cc2Sc2ccc(Cl)cc21, the Potency was 126 nM (active).
In the case of COc1ccc2c(c1)N(CC[C@H]1CCCCN1C)c1ccccc1S2, the Potency is reported as 50.1 nM (active).
With CSc1ccc2c(c1)N(CCCN(C)C)c1ccccc1S2 the Potency was 501 nM (active).

What follows are compounds tested against Cytochrome P450 2C19 (Homo sapiens) (UniProt P33261) (assay: qHTS Assay for Inhibitors and Substrates of Cytochrome P450 2C19 (AID 899)). Conditions: recombinant CYP2C19, luciferin-H EGE luminescence; series mostly up to 11.4 µM.
Sequence of Cytochrome P450 2C19 (Homo sapiens) (P33261 whole entry, looked up): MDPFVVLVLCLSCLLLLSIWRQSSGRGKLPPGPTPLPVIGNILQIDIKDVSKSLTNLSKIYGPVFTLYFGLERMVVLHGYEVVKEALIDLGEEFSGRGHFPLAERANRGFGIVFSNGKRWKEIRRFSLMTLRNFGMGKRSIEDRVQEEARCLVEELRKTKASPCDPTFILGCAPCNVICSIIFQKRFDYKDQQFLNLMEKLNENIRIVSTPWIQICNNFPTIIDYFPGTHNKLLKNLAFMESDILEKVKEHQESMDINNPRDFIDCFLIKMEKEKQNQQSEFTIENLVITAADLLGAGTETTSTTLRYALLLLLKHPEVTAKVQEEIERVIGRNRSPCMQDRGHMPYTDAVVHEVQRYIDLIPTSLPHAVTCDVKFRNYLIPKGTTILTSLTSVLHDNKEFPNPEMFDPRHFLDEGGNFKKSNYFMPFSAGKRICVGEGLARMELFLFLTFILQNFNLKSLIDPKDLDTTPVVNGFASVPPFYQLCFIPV
Method in brief: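 5 nM human CYP2C19 with 10uM Luciferin-H EGE (at KM) in 50mM KPO4, compound preincubated 10 min at 37C, then NADPH regeneration for 60 min at 37C. Luciferin read by luminescence after detection reagent; normalized to 57uM ketoconazole as full inhibition.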
With O=[N+]([O-])c1ccc(S(=O)(=O)Cc2ccccc2)c2nonc12 the Potency was 3160 nM (active).
For Oc1c(C(O)(c2ccccc2)c2ccc3ccccc3c2O)ccc2ccccc12, the Potency was 794 nM (active).
CN(C)CCCN1c2ccc3ccccc3c2Sc2cccc(Cl)c21 was tested, and the Potency was 5010 nM (active).
In the case of O=C1c2ccccc2C(O)(O)[C@@]1(O)[C@]1(O)C(=O)c2ccccc2C1(O)O, the Potency is reported as “inactive”.
With ClC(=Nc1cccc2ccccc12)N(c1ccccc1)c1ccccc1 the Potency was 2510 nM (active).
With C[N+](C)([O-])CCC=C1c2ccccc2CCc2ccccc21 the Potency was 398 nM (active).
With O=C1C(Cl)=C(Sc2nnc3c4ccccc4c4ccccc4c3n2)C(=O)c2ccccc21 the Potency was 1580 nM (active).
In the case of CC(CC(=O)O)(CC(=O)O)c1ccccc1, the Potency is reported as “inactive”.
N#Cc1c(NC(=O)C(F)(F)F)sc2c3c(=O)c4ccccc4c(=O)c=3oc3ccccc3c12 was tested, and the Potency was 501 nM (active).
With COc1ccc(-c2csc3c2[N+]2=CCC=C2C3=O)cc1 the Potency was 3980 nM (active).

Source: PubChem BioAssay (NCATS)
Further: nearly all actives have a fitted effect of over 60% in size.
Potency means the concentration at half of the fitted maximal effect.
